Screening data (PubChem)
Pf Dd2 inh: P. falciparum Dd2 growth inhibition | 94,000 compounds, 2.3% hits | SYBR Green, 72 h; stronger effect = lower value | activity change, % at 10 µM; in the data active means activity change below about -80%
C diff HTS: C. difficile growth inhibition. growth activity, negative = inhibition, % at 16 µg/mL (by protocol). 86,000 compounds, 0.25% hits. Clostridium difficile clinical isolate growth, OD600, 24 h; stronger effect = lower value. AID 1259249;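 active means mean growth activity at or below -80% and every replicate also at or below -80%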
Of the large screens only hits and unclear results are named; the others gave an inactive call; ! = not active in a repeat. Shown are actives, neighbours in structure and some others; about 2.4% of the full set was active somewhere.

COc1ccc(S(=O)(=O)N(C)C[C@@H]2OCc3ccccc3-c3c(n(C)c4ccccc34)C(=O)N([C@@H](C)CO)C[C@H]2C)cc1	none (no result: C diff HTS)
C[C@@H]1CN([C@H](C)CO)C(=O)Cc2cc(NC(=O)Nc3ccc(F)cc3)ccc2O[C@@H]1CN(C)CC1CCCCC1	none
C[C@@H]1CCCCO[C@@H](CN(C)S(=O)(=O)c2ccc(F)cc2)[C@H](C)CN([C@@H](C)CO)C(=O)c2cc(NC(=O)Nc3ccc(F)cc3)ccc2O1	none
C[C@@H]1CN([C@H](C)CO)C(=O)c2cc(NC(=O)Nc3ccccc3)ccc2O[C@@H](C)CCCCO[C@@H]1CN(C)S(=O)(=O)c1ccc(Cl)cc1	Pf Dd2 inh -86 (no result: C diff HTS)
Cc1ccccc1-c1cnc2c(c1)C(=O)N([C@H](C)CO)C[C@@H](C)[C@H](CN(C)Cc1ccncc1)O2	none
COCC#Cc1cnc2c(c1)C(=O)N([C@H](C)CO)C[C@@H](C)[C@H](CN(C)C)O2	none
C[C@H](CO)N1C[C@H](C)[C@H](CN(C)S(=O)(=O)c2ccccc2)OCc2ccccc2-c2c(n(C)c3ccccc23)C1=O	none
COCC#Cc1ccc(CC[C@H]2O[C@H]3CC[C@H](CO)O[C@H]3C[C@H]2n2cc(C(C)(C)O)nn2)cc1	none
COc1ccc(S(=O)(=O)Nc2ccc3c(c2)C(=O)N([C@@H](C)CO)C[C@H](C)[C@H](CN(C)C(=O)Nc2ccc(C(F)(F)F)cc2)OCCCC[C@@H](C)O3)cc1	Pf Dd2 inh -84.5
CS(=O)(=O)N1CC(=O)N2[C@H](CO)[C@H](c3ccc(C#Cc4cccc(F)c4)cc3)[C@@H]2C1	none
C[C@H](NC(=O)C[C@@H]1C[C@H]2c3cc(NC(=O)C4CCOCC4)ccc3O[C@H]2[C@@H](CO)O1)c1ccccc1	none (no result: C diff HTS)
CC=Cc1ccc2n(c1=O)C[C@@H]1N[C@H]2[C@H](C(=O)NC2CCCCC2)[C@H]1CO (mixture of isomers)	none (no result: Pf Dd2 inh)
COc1ccccc1S(=O)(=O)N[C@H]1CC[C@H](CC(=O)N2CCOCC2)O[C@@H]1CO	none
COc1ccc(CN(C)C[C@H]2Oc3c(NC(=O)CCCCCC(=O)Nc4ccccc4N)cccc3C(=O)N([C@@H](C)CO)C[C@@H]2C)cc1	Pf Dd2 inh -94.4
COCCNC(=O)[C@H]1[C@H](CO)[C@H]2Cn3c(ccc(C4=CCCCC4)c3=O)[C@@H]1N2C(=O)C1CCCC1	none
COc1ccc2c3c([nH]c2c1)[C@@H](CO)N(Cc1cccc(F)c1)CC31CCN(C(C)=O)CC1	Pf Dd2 inh -93
C[C@@H]1CCCCO[C@H](CN(C)C(=O)Nc2cccc3ccccc23)[C@H](C)CN([C@H](C)CO)C(=O)c2cc(NS(=O)(=O)c3cn(C)cn3)ccc2O1	none
C[C@@H]1CN([C@@H](C)CO)C(=O)Cc2cc(NC(=O)Nc3ccccc3)ccc2O[C@H]1CN(C)CC1CC1	Pf Dd2 inh -87
Cc1ccc(S(=O)(=O)N(C)C[C@@H]2OCCCC[C@H](C)Oc3ccc(NC(=O)Nc4ccc(C(F)(F)F)cc4)cc3C(=O)N([C@@H](C)CO)C[C@@H]2C)cc1	Pf Dd2 inh -85.0
CO[C@@H]1CN(C)C(=O)c2ccc(NC(=O)c3cnccn3)cc2OC[C@H](C)N(C)C[C@@H]1C	none
C[C@H](CO)N1C[C@H](C)[C@H](CN(C)Cc2ccc(Oc3ccccc3)cc2)Oc2ccc(NS(=O)(=O)c3ccc(Cl)cc3)cc2CC1=O	Pf Dd2 inh -87
COc1ccc2c3c([nH]c2c1)[C@H](CO)N(Cc1cccc(F)c1)CC31CN(C(C)=O)C1	none
C[C@H]1CCCCO[C@H](CN(C)Cc2ccc(Cl)c(Cl)c2)[C@@H](C)CN([C@@H](C)CO)C(=O)c2cc(NC(=O)Cc3ccccc3)ccc2O1	Pf Dd2 inh -85.2
C/C=C/c1ccc(C2[C@H]3CNC[C@@H]2N3Cc2cc(F)ccc2F)cc1 (some centres not stated)	Pf Dd2 inh -84!
C[C@@H]1CCCCO[C@H](CN(C)C(=O)Nc2ccc(C(F)(F)F)cc2)[C@@H](C)CN([C@H](C)CO)C(=O)c2cc(NC(=O)Nc3cccc4ccccc34)ccc2O1	Pf Dd2 inh -82
CC=Cc1ccc2n(c1=O)C[C@@H]1[C@@H](CO)[C@H](C(=O)NCCC)[C@H]2N1C(=O)c1ccncc1 (mixture of isomers)	none
Cc1ccc(S(=O)(=O)N(C)C[C@@H]2Oc3cc(C#Cc4ccncc4)ccc3S(=O)(=O)N([C@H](C)CO)C[C@H]2C)cc1	none
C[C@H](CO)N1C[C@H](C)[C@@H](CN(C)Cc2ccc3c(c2)OCO3)OCCCC[C@H](C)Oc2ccc(NC(=O)Nc3ccc(F)cc3)cc2C1=O	none
COc1ccc(CN(C)C[C@@H]2Oc3c(NC(=O)CCCCCC(=O)Nc4ccccc4N)cccc3C(=O)N([C@@H](C)CO)C[C@H]2C)cc1	Pf Dd2 inh -90.3
C[C@@H]1CCCCO[C@H](CN(C)S(=O)(=O)c2ccc(F)cc2)[C@@H](C)CN([C@@H](C)CO)C(=O)c2cc(NC(=O)C3CCCCC3)ccc2O1	none
C[C@@H]1CN([C@@H](C)CO)C(=O)c2cccc(NS(=O)(=O)c3ccc(Cl)cc3)c2O[C@H]1CN(C)Cc1ccncc1	none
C[C@H](CO)N1C[C@H](C)[C@@H](CN(C)S(=O)(=O)c2ccc(F)cc2)Oc2cc(C#Cc3ccncc3)ccc2S1(=O)=O	none
Cc1ccc(S(=O)(=O)N(C)C[C@@H]2Oc3cc(C#Cc4ccncc4)ccc3S(=O)(=O)N([C@@H](C)CO)C[C@H]2C)cc1	Pf Dd2 inh -81
O=C(NC[C@@H]1CC[C@@H]2[C@@H](CN2C(=O)NC2CCCC2)O1)c1ccc2c(c1)OCO2	none
CCCC#Cc1ccc(CC[C@H]2O[C@H]3CC[C@H](CO)O[C@H]3C[C@@H]2n2cc(C(C)(C)O)nn2)cc1	Pf Dd2 inh -85.0
Cc1ccc(S(=O)(=O)Nc2ccc3c(c2)C(=O)N([C@H](C)CO)C[C@H](C)[C@@H](CN(C)C(=O)Nc2ccc(C(F)(F)F)cc2)OCCCC[C@H](C)O3)cc1	none
COc1ccccc1-c1ccc([C@H]2[C@@H](CO)N3CCCCN(C(=O)c4ccncc4)C[C@H]23)cc1	none
CCC(=O)N1CC2(CN(Cc3ccccc3Cl)C2)c2c([nH]c3cc(OC)ccc23)[C@H]1CO	none
C[C@@H]1CN([C@@H](C)CO)C(=O)c2cccc(NC(=O)Nc3ccc(C(F)(F)F)cc3)c2O[C@H]1CN(C)Cc1ccc(C(=O)Nc2ccccc2N)cc1	Pf Dd2 inh -85.2
Cc1noc(C)c1NC(=O)N[C@@H]1CC[C@H](CC(=O)Nc2ccccc2)O[C@@H]1CO	none (no result: Pf Dd2 inh)
CCC(=O)N(C)C[C@H]1Oc2cc(C#CC3(O)CCCC3)ccc2S(=O)(=O)N([C@@H](C)CO)C[C@H]1C	none (no result: C diff HTS)
CO[C@H]1CN(C)C(=O)c2cc(NC(=O)Nc3ccc(Cl)cc3)ccc2OC[C@H](C)NC[C@H]1C	none
